Results as given in PubChem BioAssay AID1159580 (chemical genetic matrix, 2015).
Values joined by “and” are separate entries in the source; they are usually repeats but may differ in a detail not shown here. Equal entries are not always repeated. Among all 5,500 compounds or so, about 2,000 (36%) were called active. Not shown: some 18% with an inconclusive outcome. Rule as the data show it: active = normalized growth mostly below about 0.91 (no sharp cut-off); inconclusive = no clear call, values can overlap the other calls; inactive = mostly above about 0.92. The list shows a part of the results.

Experiment: chemical genetic growth profiling, strain panel (AID 1159580);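 also: tested at 20 µM; growth read once vehicle control cultures reached saturation at 30 °C; 1 = growth at the plate median or of vehicle wells; lower values mean less growth of the strain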
Details: S. cerevisiae deletion strains, growth OD

Measured: normalized growth

CCC1(CC)C(=O)C=CNC1=O
inactive: locus YAL021C, strain ccr4, hits give low values 0.998 | locus YAL026C, strain drs2, hits give low values 0.996 | locus YAL030W, strain snc1, hits give low values 1 | locus YBL061C, strain skt5, hits give low values 1.01 | locus YBR009C, strain hhf1, hits give low values 1.02 | locus YBR021W, strain FUR4, hits give low values 1.02 | locus YBR023C, strain chs3, hits give low values 0.994 | locus YBR171W, strain sec66, hits give low values 0.985 | locus YBR229C, strain ROT2, hits give low values 1.01 | locus YBR231C, strain swc5, hits give low values 0.997 | locus YBR279W, strain paf1, hits give low values 1 | locus YCL011C, strain gbp2, hits give low values 0.992 | locus YCL016C, strain dcc1, hits give low values 0.998 | locus YCL029C, strain bik1, hits give low values 1.01 | locus YCL061C, strain MRC1, hits give low values 0.999 | locus YCL069W, strain vba3, hits give low values 0.993 | locus YCR088W, strain abp1, hits give low values 0.986 | locus YDL005C, strain med2, hits give low values 0.999 | locus YDL035C, strain GPR1, hits give low values 1.02 | locus YDL040C, strain nat1, hits give low values 0.999 | locus YDL074C, strain BRE1, hits give low values 0.977 | locus YDL101C, strain DUN1, hits give low values 1 | locus YDL134C, strain PPH21, hits give low values 1.03 | locus YDL185W, strain tfp1, hits give low values 1.02 | locus YDL192W, strain arf1, hits give low values 1.01 | locus YDR001C, strain nth1, hits give low values 0.997 | locus YDR069C, strain doa4, hits give low values 1.02 | locus YDR101C, strain arx1, hits give low values 0.988 | locus YDR137W, strain rgp1, hits give low values 1.03 | locus YDR159W, strain sac3, hits give low values 1.02 | locus YDR162C, strain NBP2, hits give low values 1.02 | locus YDR195W, strain ref2 0.985 | locus YDR297W, strain sur2, hits give low values 0.995 | locus YDR318W, strain mcm21, hits give low values 1.01 | locus YDR334W, strain swr1, hits give low values 0.959 | locus YDR335W, strain msn5, hits give low values 0.997 | locus YDR388W, hits give low values 1.01 | locus YDR392W, strain spt3, hits give low values 0.945 | locus YDR502C, strain sam2, hits give low values 0.995 | locus YEL003W, strain gim4, hits give low values 0.994 | locus YEL037C, strain rad23, hits give low values 0.991 | locus YEL061C, strain CIN8 (second series), hits give low values 0.992 | locus YEL061C, strain CIN8, hits give low values 1 | locus YER015W, strain faa2, hits give low values 1 | locus YER016W, strain bim1, hits give low values 0.999 | locus YER110C, hits give low values 1.03 | locus YER111C, strain swi4, hits give low values 1.01 | locus YER155C, strain BEM2 (second series), hits give low values 0.992 | locus YER155C, strain BEM2, hits give low values 1 | locus YER167W, strain BCK2, hits give low values 1.02 | locus YFR010W, strain ubp6, hits give low values 0.985 | locus YGL078C, strain dbp3, hits give low values 1.02 | locus YGL086W, strain mad1, hits give low values 0.99 | locus YGL167C, strain pmr1, hits give low values 1 | locus YGL173C, strain kem1, hits give low values 1.01 | locus YGL227W, strain vid30, hits give low values 1 | locus YGL240W, strain doc1, hits give low values 1.02 | locus YGL248W, strain PDE1, hits give low values 0.987 | locus YGL253W, strain hxk2, hits give low values 0.985 | locus YGR078C, strain PAC10, hits give low values 0.97 | locus YGR135W, strain pre9, hits give low values 1.05 | locus YGR252W, strain gcn5, hits give low values 0.996 | locus YHR013C, strain ard1, hits give low values 1.03 | locus YHR027C, strain rpn1, hits give low values 0.982 | locus YHR030C, strain SLT2, hits give low values 1.01 and 1 | locus YHR079C, strain IRE1 (second series), hits give low values 1.01 | locus YHR079C, strain IRE1, hits give low values 1.01 | locus YHR094C, strain hxt1, hits give low values 1.02 | locus YHR129C, strain ARP1, hits give low values 1.01 | locus YHR142W, strain chs7, hits give low values 0.964 | locus YHR200W, strain rpn10, hits give low values 1.01 | locus YIL066C, strain RNR3, hits give low values 0.996 | locus YIL073C, strain SPO22, hits give low values 1.07 | locus YIL125W, strain kgd1, hits give low values 0.999 | locus YIR030C, strain dcg1, hits give low values 1.01 | locus YJL092W, strain hpr5, hits give low values 0.992 | locus YJL095W, strain BCK1 (second series), hits give low values 0.996 | locus YJL095W, strain BCK1, hits give low values 0.976 and 1.01 | locus YJL115W, strain asf1, hits give low values 0.973 | locus YJL129C, strain trk1, hits give low values 0.993 | locus YJL134W, strain LCB3, hits give low values 1 | locus YJL154C, strain vps35, hits give low values 0.983 | locus YJL164C, strain tpk1, hits give low values 1.01 | locus YJL166W, strain qcr8, hits give low values 1 | locus YJL168C, strain set2, hits give low values 1 | locus YJL187C, strain SWE1 (second series), hits give low values 0.982 | locus YJL187C, strain SWE1, hits give low values 1.01 | locus YJR043C, strain POL32, hits give low values 0.994
